Here are results for ten compounds from PubChem BioAssay (Tox21).

Test [1] can be described thus: A CellTox Green Cytotoxicity Assay to monitor cytotoxicity in HEK293 cells - 40 hour (AID 1224871). Note: nearly all actives have a fitted effect of over 45% in size. Note: potency is the fitted concentration of half-maximal effect. The essentials:
(§1)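 Tox21 screen in HEK293: membrane-impermeant cyanine dye fluoresces on binding dead-cell DNA; compound pinned 5 h post-seeding, plates held at 37 C, signal read repeatedly through 40 h.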

The nature of test [2]: qHTS RealTime-Glo MT Cell Viability Assay in HEK293 cells - 16 hour (AID 1224872). For activity change, negative = cytotoxicity: top concentration of the series differs between compounds. Note: nearly all actives have a fitted effect of over 50% in size. Note: potency is the fitted concentration of half-maximal effect. The method in brief:
(§2)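 HEK293 cells seeded with NanoLuc/prosubstrate reagent, rested 5 h at 37 C, then dosed and kept at 37 C up to 40 h. Nonlytic real-time luminescence from viable cells read at 0, 8, 16, 24, 32 and 40 h.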
(In general: Quantitative high-throughput screening tests each substance at several concentrations.)

Test [3] in a line: qHTS RealTime-Glo MT Cell Viability Assay in HepG2 cells - 8 hour (AID 1224873). Note: nearly all actives have a fitted effect of over 55% in size. Note: potency is the fitted concentration of half-maximal effect. The method in brief:
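Real-time viability: cells seeded at 600 per well together with NanoLuc and cell-permeant prosubstrate, compounds added after 5 h incubation. Luminescence tracked at 0, 8, 16, 24, 32 and 40 h of exposure.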

Test [4] is described as follows: qHTS RealTime-Glo MT Cell Viability Assay in HEK293 cells - 40 hour (AID 1224874). Note: nearly all actives have a fitted effect of over 50% in size. Note: potency is the fitted concentration of half-maximal effect. Conditions: RealTime-Glo luminescence; max response: stronger effect = lower value. The method in brief: (§3)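 HEK293 + NanoLuc + prosubstrate, 600 cells/well; 5 h, 37 C/5% CO2; compound 23 nL in DMSO by pintool; 37 C; luminescence read at 0, 8, 16, 24, 32 and 40 h time points.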
The nature of test [5]: A CellTox Green Cytotoxicity Assay to monitor cytotoxicity in HEK293 cells - 24 hour (AID 1224875). For activity change: series mostly up to about 77 µM. Note: nearly all actives have a fitted effect of over 45% in size. Note: potency is the fitted concentration of half-maximal effect. The essentials: as §1
Test [6] in a line: qHTS RealTime-Glo MT Cell Viability Assay in HepG2 cells - 32 hour (AID 1224877). Note: nearly all actives have a fitted effect of over 55% in size. Note: potency is the fitted concentration of half-maximal effect. The essentials:
(§4)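 HepG2 cells (600/well) were dispensed with RealTime-Glo reagents, incubated 5 h at 37 °C, then treated with compounds in DMSO for up to 40 h. Nonlytic NanoLuc luminescence reflecting viable cells was read at each stated time point.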

Test [7] is described as follows: A CellTox Green Cytotoxicity Assay to monitor cytotoxicity in HepG2 cells - 24 hour (AID 1224878). Note: nearly all actives have a fitted effect of over 45% in size. Note: potency is the fitted concentration of half-maximal effect. The essentials: (§5)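 Measurements at 0, 8, 16, 24, 32 and 40 h of treatment captured CellTox Green fluorescence in HepG2 cells that had been co-plated with reagent and preincubated 5 h at 37 C/5% CO2.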
The nature of test [8]: A CellTox Green Cytotoxicity Assay to monitor cytotoxicity in HepG2 cells - 40 hour (AID 1224879). Note: nearly all actives have a fitted effect of over 40% in size. Note: potency is the fitted concentration of half-maximal effect. The essentials: as §5
A short description of test [9]: qHTS RealTime-Glo MT Cell Viability Assay in HEK293 cells - 0 hour (AID 1224880). Note: top concentration of the series differs between compounds; nearly all actives have a fitted effect of over 45% in size. The essentials:
as §3

Test [10] in a line: A CellTox Green Cytotoxicity Assay to monitor cytotoxicity in HEK293 cells - 32 hour (AID 1224881). Note: nearly all actives have a fitted effect of over 40% in size. Note: potency is the fitted concentration of half-maximal effect. The method in brief: as §1
A short description of test [11]: A CellTox Green Cytotoxicity Assay to monitor cytotoxicity in HepG2 cells - 0 hour (AID 1224882). Note: nearly all actives have a fitted effect of over 35% in size. The method in brief:
as §5

A short description of test [12]: A CellTox Green Cytotoxicity Assay to monitor cytotoxicity in HEK293 cells - 8 hour (AID 1224884). Note: nearly all actives have a fitted effect of over 35% in size. The essentials: as §1
Test [13] is described as follows: qHTS RealTime-Glo MT Cell Viability Assay in HepG2 cells - 16 hour (AID 1224885). Note: nearly all actives have a fitted effect of over 50% in size. Note: potency is the fitted concentration of half-maximal effect. The method in brief: as §4
Test [14] can be described thus: qHTS RealTime-Glo MT Cell Viability Assay in HEK293 cells - 24 hour (AID 1224886). For activity change, negative = cytotoxicity: top concentration of the series differs between compounds. Note: nearly all actives have a fitted effect of over 50% in size. Note: potency is the fitted concentration of half-maximal effect. The method in brief: as §2
Test [15] can be described thus: qHTS RealTime-Glo MT Cell Viability Assay in HEK293 cells - 8 hour (AID 1224887). For activity change, negative = cytotoxicity: top concentration of the series differs between compounds. Note: nearly all actives have a fitted effect of over 50% in size. Note: potency is the fitted concentration of half-maximal effect. The method in brief:
as §3

A short description of test [16]: A CellTox Green Cytotoxicity Assay to monitor cytotoxicity in HEK293 cells - 16 hour (AID 1224888). Note: nearly all actives have a fitted effect of over 35% in size. Note: potency is the fitted concentration of half-maximal effect. The method in brief: as §1
The nature of test [17]: qHTS RealTime-Glo MT Cell Viability Assay in HepG2 cells - 0 hour (AID 1224889). Note: nearly all actives have a fitted effect of over 50% in size. Note: potency is the fitted concentration of half-maximal effect. The method in brief:
as §4

Test [18] is described as follows: A CellTox Green Cytotoxicity Assay to monitor cytotoxicity in HepG2 cells - 8 hour (AID 1224890). Note: nearly all actives have a fitted effect of over 45% in size. Note: potency is the fitted concentration of half-maximal effect. The method in brief:
as §5

The nature of test [19]: A CellTox Green Cytotoxicity Assay to monitor cytotoxicity in HepG2 cells - 16 hour (AID 1224876). Note: nearly all actives have a fitted effect of over 45% in size. Note: potency is the fitted concentration of half-maximal effect. The essentials: as §5
Test [20] in a line: A CellTox Green Cytotoxicity Assay to monitor cytotoxicity in HepG2 cells - 32 hour (AID 1224883). Note: nearly all actives have a fitted effect of over 50% in size. Note: potency is the fitted concentration of half-maximal effect. The essentials: as §5

Structures are written as SMILES. Where “and” joins values, the source holds several entries; their conditions need not be identical. Identical values can stand only once. Inconclusive results are not listed. Some structures have more than one record in an assay (separate samples or runs), and their calls can disagree. Calls of active or inactive are those of the source. Calls come from the whole dose curve; as a rule, active = well fitted curve in the direction sought with a large enough effect in the repeat runs; inconclusive = weak or mixed curves; inactive = no such curve, though single readings can be large; an effect the other way counts as inactive or inconclusive.
% is set by controls: 0 for no effect and ±100 for the full control effect.

As to `CCCCN(CCCC)C(=S)[S-].CCCCN(CCCC)C(=S)[S-].[Zn+2]`, the Potency in [1] was 15.5 µM (active); in test [2], 12.3 µM (active); in test [3], 21.9 µM (active); in test [4] it was 11 µM (active); in [5], 21.9 µM (active); in test [6], 24.5 µM (active). For the same compound, the Potency in [7] is 34.7 µM (active); in test [8], 24.5 µM (active); in test [10], 19.5 µM (active); in [13], 34.7 µM (active); in test [14], 11 µM (active); in [15] it was 15.5 µM (active). In addition, the Potency result in [9], in [11], in test [12], in test [16], in test [17] and in test [18] was “inactive” throughout.

In the case of `CN(C)C(=S)S`, the Potency in [1] is 9.97 µM (active) and 1.54 µM (active) and 6.92 µM (active); in test [2], 1.94 µM (active) and 12.3 µM (active); in test [4] it was 11.2 µM (active) and 1.73 µM (active) and 9.77 µM (active); in test [19], “inactive and 34.7 µM (active)”; in test [6] it was “inactive and 9.77 µM (active)”; in test [7], 22.3 µM (active) and 5.45 µM (active) and 15.5 µM (active). Further, the Potency is 15.8 µM (active) and 4.86 µM (active) and 11 µM (active) in [8]; 8.88 µM (active) and 3.07 µM (active) and 6.92 µM (active) in [10]; “inactive and 15.5 µM (active)” in test [13]; 11.2 µM (active) and 1.73 µM (active) and 11 µM (active) in [14]. For the same compound, the Potency result in test [3], in test [9], in test [11], in [12], in [16] and in [17] was “inactive” throughout. In addition, in test [18], the Potency entry was “inactive”.

In the case of `COS(=O)(=O)c1ccc(C)cc1`, the Potency result in test [1], in [2], in test [3], in [5], in test [6] and in test [7] was “inactive” in each case. For the same compound, the Potency entry in [8], in test [10], in test [11], in [20], in test [12] and in test [13] was “inactive” each time. Besides, the Potency result in test [14], in test [15], in test [16], in [17] and in test [18] was “inactive” throughout. For the same compound, the max response in [4] was 16.1% (inactive).

Regarding `CN(C)CCc1c[nH]c2ccc(O)cc12`, the Potency entry in test [1], in [2], in test [3], in [5], in test [19] and in test [6] was “inactive” in each case. Moreover, the Potency entry in [7], in test [9], in [10], in [11], in test [20] and in test [12] was “inactive” throughout. Further, the Potency entry in [13], in [14], in [15], in [16], in [17] and in [18] was “inactive” in each case. Further, the max response in test [4] was 2.26% (inactive).

Turning to `CC(C)CC(C)Nc1ccc(Nc2ccccc2)cc1` (stereo unspecified), the Potency is 48.2 µM (active) in test [1]; 19.2 µM (active) in [2]; 42.9 µM (active) in [3]; 21.5 µM (active) in [4]; 48.2 µM (active) in [10]; 21.5 µM (active) in [14]. Further, the Potency in test [17] is 24.1 µM (active). Besides, the Potency entry in test [19], in [7], in test [11], in test [12], in [16] and in [18] was “inactive” in each case.

In the case of `O=C1c2ccccc2C(=O)C1C(=O)C(c1ccccc1)c1ccc(Cl)cc1` (stereo unspecified), the Potency entry in [1], in [2], in test [3], in [6], in test [9] and in test [13] was “inactive” each time. The Potency result in test [14] and in test [15] was “inactive” in each case. In addition, the max response in test [4] was -21.2% (inactive). The Potency was 49 µM (active) in test [19], 54.9 µM (active) in test [7], 54.9 µM (active) in [20] and 49 µM (active) in [18].

As to `[Cl][Sn]([c]1ccccc1)([c]1ccccc1)[c]1ccccc1`, the Potency is 1.65 µM (active) in test [1]; 0.293 µM (active) in test [2]; 7.37 µM (active) in test [3]; 0.233 µM (active) in test [4]; 1.85 µM (active) in [5]; 2.61 µM (active) in [6]. Also, the Potency is 2.61 µM (active) in test [7]; 2.61 µM (active) in test [8]; 1.65 µM (active) in [10]; 2.61 µM (active) in [20]; 2.93 µM (active) in [13]; 0.262 µM (active) in test [14]. The Potency in [16] is 2.33 µM (active); in test [18], 9.28 µM (active). The activity change, negative = cytotoxicity in test [9] is 1.26% [at 15.8 µM] (inactive); in [17] it was 2.43% [at 15.8 µM] (inactive). The cytotoxicity in test [11] is 7.07% [at 15.8 µM] (inactive).

For the compound `O=C(CCl)C(Cl)Cl`, the Potency in test [1] was 24.8 µM (active); in test [2] it was 17.5 µM (active); in test [4], 17.5 µM (active); in test [8] it was 49.4 µM (active); in [20], 55.5 µM (active); in test [14] it was 17.5 µM (active). Moreover, the Potency entry in [3], in test [19], in test [11], in test [13], in test [16] and in [17] was “inactive” in each case. Besides, the Potency result in [18] is “inactive”.

On to `CC(C)(C)C(O)C(Oc1ccc(-c2ccccc2)cc1)n1cncn1` (stereo unspecified), for which the Potency entry in [1], in [3], in test [5], in [19], in test [6] and in test [9] was “inactive” in each case. In addition, the Potency entry in test [11], in test [12], in [13], in [16], in test [17] and in test [18] was “inactive” throughout. Moreover, the results for the Potency in test [2], in test [4] and in test [14] were 49 µM (active), 21.9 µM (active) and 43.6 µM (active), respectively.

In the case of `C=CC(=O)N(C)C`, the Potency entry in test [1], in test [2], in test [3], in test [5], in [19] and in test [7] was “inactive” in each case. Further, the Potency result in test [8], in test [9], in test [10], in [11], in [20] and in test [13] was “inactive” in each case. The Potency entry in [14], in test [15], in test [16], in [17] and in test [18] was “inactive” throughout. In [4], the max response was -0.539% (inactive).
